Data from paper PMC4336329 (PLoS ONE, 2015).
Screen size: about 310,000 compounds; about 14,000 (4.5%) showed an effect of 50% or more. The effect is printed as a negative number. Many of the other results were omitted from the sample, so strong results are more common in it than they were.

The molecules below were run against human ether-à-go-go-related gene (hERG) potassium channel (human, UniProt Q12809) (assay: primary screen, population patch clamp on CHO cells stably expressing hERG; higher = less effect of the substance).
Sequence of human ether-à-go-go-related gene (hERG) potassium channel (Q12809 whole entry, looked up): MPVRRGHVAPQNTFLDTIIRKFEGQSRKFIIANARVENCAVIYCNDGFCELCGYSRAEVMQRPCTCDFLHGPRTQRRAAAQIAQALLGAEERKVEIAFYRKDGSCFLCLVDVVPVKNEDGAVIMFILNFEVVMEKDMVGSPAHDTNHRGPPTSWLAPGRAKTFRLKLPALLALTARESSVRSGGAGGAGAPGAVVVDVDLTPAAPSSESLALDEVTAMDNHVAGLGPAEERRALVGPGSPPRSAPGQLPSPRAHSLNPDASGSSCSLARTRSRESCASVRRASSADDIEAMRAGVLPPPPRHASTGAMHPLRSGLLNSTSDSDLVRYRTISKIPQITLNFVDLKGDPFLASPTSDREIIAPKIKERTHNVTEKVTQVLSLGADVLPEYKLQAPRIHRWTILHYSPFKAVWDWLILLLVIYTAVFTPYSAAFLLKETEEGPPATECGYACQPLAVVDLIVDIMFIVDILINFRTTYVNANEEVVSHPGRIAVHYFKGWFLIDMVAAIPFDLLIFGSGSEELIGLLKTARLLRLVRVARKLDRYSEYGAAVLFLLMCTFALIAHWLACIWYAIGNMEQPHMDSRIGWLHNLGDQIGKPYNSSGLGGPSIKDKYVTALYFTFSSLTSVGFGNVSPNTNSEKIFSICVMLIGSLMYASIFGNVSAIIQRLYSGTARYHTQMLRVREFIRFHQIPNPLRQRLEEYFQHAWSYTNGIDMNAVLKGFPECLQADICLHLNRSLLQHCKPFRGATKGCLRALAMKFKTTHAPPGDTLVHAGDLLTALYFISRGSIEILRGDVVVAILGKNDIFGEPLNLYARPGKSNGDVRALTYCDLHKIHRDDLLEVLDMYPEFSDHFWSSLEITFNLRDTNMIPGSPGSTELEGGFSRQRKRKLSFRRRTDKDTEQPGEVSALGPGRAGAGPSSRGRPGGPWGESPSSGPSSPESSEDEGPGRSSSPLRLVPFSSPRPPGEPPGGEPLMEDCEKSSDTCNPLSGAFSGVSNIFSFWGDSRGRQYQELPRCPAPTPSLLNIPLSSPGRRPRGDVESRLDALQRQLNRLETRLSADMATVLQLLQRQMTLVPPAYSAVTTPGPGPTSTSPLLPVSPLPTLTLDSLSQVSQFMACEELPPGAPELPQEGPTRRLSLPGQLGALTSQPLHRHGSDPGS
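Also: peak tail current of the secondary pulse compared with the same well before compound.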

Row | SMILES | hERG current change (%, negative = inhibition) at 10uM [%]
1 | CCn1c(COc2cccc(C)c2)nnc1SCC(=O)Nc1cccc(C(=O)O)c1 | 9.41
2 | Cc1c(C(=O)N2CCC3(CC2)OCCO3)sc2ncnc(N3CCc4ccccc4C3)c12 | -33.7
3 | COc1ccccc1CNC(=O)CCNC(=O)C1CCN(S(=O)(=O)c2ccccc2)CC1 | -7.65
4 | Cc1ccc(C(=O)N/C(=C/c2ccc(-c3cccc([N+](=O)[O-])c3)o2)C(=O)NC(C)C)cc1 | -30.8
5 | Cc1onc(-c2ccccc2)c1C(=O)N(C)CCc1ccccn1 | 7.12
6 | CN(CCOc1ccc(Cl)cc1)C(=O)C1CCN(C(=O)c2ccc(Cl)cc2)CC1 | -75.4
7 | O=C(NCc1ccccc1OC(F)(F)F)C1CCC(=O)N(Cc2cccc(F)c2)C1 (stereo not shown) | -12.4
8 | COc1ccc(C(=O)N(Cc2nc(-c3ccc(C)cc3)no2)C(C)C)cc1OC | -31.4
9 | Br.CN(CC(O)C[NH+]1CCOCC1)S(=O)(=O)[O-] (stereo not shown) | 17
10 | O=C(NCC1CCCN1S(=O)(=O)c1cccs1)c1cccc([N+](=O)[O-])c1 (stereo not shown) | -24.5
11 | COc1cccc(CN(C)CC(O)COC(c2ccccc2)c2ccccc2C)c1 (stereo not shown) | -72.1
12 | O=C(COc1ccc(S(=O)(=O)N2CCOCC2)cc1)Nc1cccc([N+](=O)[O-])c1 | -39
13 | O=[N+]([O-])c1cc(/C=N/O)ccc1Oc1cccc(Cl)c1 | -53.7
14 | CN(C(=O)COC(=O)C12CC3CC(CC(C3)C1)C2)c1c(N)n(Cc2ccccc2)c(=O)[nH]c1=O | 7.54
15 | O=C(CSc1nnnn1-c1ccccc1)NCC1(N2CCCCC2)CCCCC1 | -62.3
16 | CCCNCCC(c1ccco1)c1ccccc1OC (stereo not shown) | -41.8
17 | Fc1ccc(OCCCCCN2CCCC2)cc1 | 4.62
18 | CN(/N=C/c1ccc(N(C)C)cc1)C1=NS(=O)(=O)c2ccccc21 | 20.6
19 | C/C(=N\Nc1cccc(C(=O)O)c1)c1cc2ccccc2o1 | 9.54
20 | Cc1ccc([N+](=O)[O-])cc1S(=O)(=O)Nc1ccccn1 | 9.5
21 | CC(=O)Nc1cccc(NC(=O)CSc2ccc(-c3cccnc3)nn2)c1 | 7.43
22 | COc1cc(/C=N/NC(=O)COc2ccccc2C)ccc1OC(=O)c1cccs1 | -0.671

Row | SMILES | hERG current change (%, negative = inhibition) at 10uM [%]
23 | COc1cc(-c2[nH]ncc2CN2CCSCC2)cc(OC)c1OC | -9.26
24 | O=C1C2C3C=CC(C2C(=O)N1C1CCCCC1)C1C(=O)N(C2CCCCC2)C(=O)C31 (stereo not shown) | 14.7
25 | COc1ccccc1N1CCN(C(=O)CCNC(=O)Cn2ccc3ccccc3c2=O)CC1 | 2.62
26 | O=C(CSc1nnc(NC(=O)c2c(F)cccc2F)s1)NC1CC1 | 21.9
27 | CC(C)N1CCc2c(sc(NC(=O)CCS(=O)(=O)c3ccccc3)c2C#N)C1.Cl | -9.63
28 | CC(C)(O)C(=O)NN(Cc1ccccc1)c1ccccc1 | 16.2
29 | Cc1occc1C(=O)N/N=C/c1ccc(-c2cccc([N+](=O)[O-])c2)o1 | 1.37
30 | CC1CCCC(C)N1C(=O)CN1C(=O)c2ccccc2S1(=O)=O (stereo not shown) | 3.3
31 | CCOC(=O)C1=C(COC(=O)c2cccnc2Cl)NC(=O)NC1C (stereo not shown) | 6.19
32 | O=C(NC1CCN(Cc2ccccc2)CC1)c1ccc2c(c1)[nH]c(=O)n2Cc1ccc(F)cc1 | -21.8
33 | Cc1cccc(N2CCN(C(=O)c3cc4c(=O)[nH]c5ccccc5c4n3C)CC2)c1C | 14.6
34 | CCOC(=O)Nc1c(O)ccc2oc(C)c(-c3ccccc3)c12 | -1.49
35 | CC(C)(C)c1ccc(C(=O)N2CCC(C(=O)N3CCCCC3)CC2)cc1 | -3.01
36 | CS(=O)(=O)N1CCN(c2ccc(NC(=O)c3ccc(-c4ccc(Cl)cc4)o3)cc2)CC1 | -10.6
37 | NNC(=O)c1oc2nc(-c3cccs3)cc(-c3ccco3)c2c1N | -69.8
38 | CN1CCN(c2nnc(-c3cccs3)c3ccccc23)CC1 | -53.9
39 | Cc1cc(C)c2nc(N(CCCN(C)C)C(=O)c3ccc4c(c3)CCCC4)sc2c1.Cl | -3.72
40 | CCOc1ccc(NC(=O)NCCN2CCN(c3ccccc3F)CC2)cc1 | -62.3
41 | COC(=O)c1ccccc1NC(=O)c1cccs1 | 1.38
42 | CC1(OC(=O)C2CCCC2)C(=O)C=C2C=C(c3ccsc3)N(C3CCCC3)C=C2C1=O (stereo not shown) | -64.7
43 | CN1CCN(C(=O)CN(C)S(=O)(=O)c2ccc(F)cc2)CC1 | 16.8
44 | COc1cc2ncc(S(=O)(=O)c3ccccc3)c(N3CCCC(C)C3)c2cc1OC (stereo not shown) | -7.67

Row | SMILES | hERG current change (%, negative = inhibition) at 10uM [%]
45 | Cc1onc(COc2ccccc2O)c1Br | 11.2
46 | O=C(C1=C[C@H](c2ccc(C(F)(F)F)cc2)C[C@H](OCc2ccc(CO)cc2)O1)N1CCN(Cc2ccc3c(c2)OCO3)CC1 | -19.5
47 | N#CCC(=O)N/N=C/c1ccc(N2N=C(c3ccccc3)CC2c2ccccc2)cc1 (stereo not shown) | 25
48 | CCCCn1cnc2c(oc3nc4c(cc32)CCCC4)c1=O | -55.5
49 | COc1ccc(CN(C)CC(O)COC(c2ccc(OC)cc2)c2ccc(OC)cc2)cc1 (stereo not shown) | -77.2
50 | COc1cc(NC(=O)NCC2CCN(Cc3ccccc3F)CC2)cc(OC)c1 | -14.9
51 | Cc1ccc(CNC(=O)C2CCCN(c3cnccn3)C2)cc1 (stereo not shown) | -40
52 | Cc1cccc(C)c1N1CCc2cn[nH]c21 | 8.17
53 | CCC(NC(=O)c1ccccc1O)c1ccccc1 (stereo not shown) | -33.3
54 | Cc1ccc(NC(=O)CS(=O)CC(=O)NC2CCN(Cc3ccccc3)CC2)c(C)c1 (stereo not shown) | -3.54
55 | COc1ccc(C(CNC(=O)COc2ccccc2)N2CCCCC2)cc1 (stereo not shown) | -29.3
56 | OC1(c2ccc(Cl)cc2)CN(c2ccccc2)C2=[N+]1CCS2.[Br-] (stereo not shown) | -50.4
57 | COc1ccc(-c2nc(N)n(S(=O)(=O)c3ccc(C)cc3)n2)cc1 | 39
58 | CN1CCN(c2nc(-c3cccc([N+](=O)[O-])c3)nc3ccccc23)CC1 | -48.4
59 | COc1ccc(C)cc1NS(=O)(=O)c1cccc2nonc12 | -10.7
60 | COCCCNc1oc(-c2cccs2)nc1S(=O)(=O)c1ccc(C)cc1 | -15.2
61 | C/C=C(\C)CN1CCC(n2nccc2NC(=O)c2ccc(OC)cc2)CC1 | 2.92
62 | CC(CCc1ccccc1)NC(=O)CN1CCN(Cc2ccccc2)C1=O (stereo not shown) | -18.2
63 | COc1cccc(C2c3[nH]c4ccccc4c3CCN2Cc2cccn2-c2ncccn2)c1 (stereo not shown) | -76.1
64 | NC(=O)Cc1nc2scc(-c3ccccc3)c2c(=O)[nH]1 | 37.9
65 | c1ccc(C2CN3CCC2CC3)cc1 (stereo not shown) | -5.74
66 | CCNC(=O)N1CCC(n2nccc2NC(=O)CCOc2ccccc2)CC1 | 9.99

Row | SMILES | hERG current change (%, negative = inhibition) at 10uM [%]
67 | CCn1nc(C)c(NS(=O)(=O)c2ccc(C)cc2)c1C | -0.126
68 | O=C(NCc1nc2ccccc2[nH]1)C1=C[C@H](c2coc3ccccc3c2=O)C[C@H](OCCCCO)O1 | -50.7
69 | Cc1cc(N/N=C/c2ccccc2)nc(N)n1 | -14.5
70 | NNC(=O)c1ccc(Cn2cccn2)o1 | 5.58
71 | O=C(c1ccco1)N1CCN(Cc2nnc(-c3ccccc3F)o2)CC1 | 9.67
72 | CCC(C)NC(=O)c1cn(CC)c2ccc(S(=O)(=O)N(C)C)cc2c1=O (stereo not shown) | 1.45
73 | Cn1c(CO)cnc1SCc1ccc(Cl)cc1 | 0.94
74 | Cc1ccc(C(=O)OC2CCN(c3ccc([N+](=O)[O-])cc3)CC2)cc1 | -1.78
75 | Cc1nonc1NC(=O)CSc1nc2ccc(Cl)cc2[nH]1 | 3.09
76 | Cc1ccc(-c2nnc(N3CCN(C(=O)c4ccco4)CC3)c3ccccc23)cc1 | -75.2
77 | COc1cc(C2(c3ccc(O)c(OC)c3)C(=O)N(C)c3ccc(C)cc32)ccc1O | -19
78 | O=C(NCc1ccccc1)C1=C[C@@H](c2ccccc2)C[C@@H](OCc2ccc(CO)cc2)O1 | -14.4
79 | Cc1ccc(CNc2nc(C)nc3sc4c(c23)CCC4)cc1 | -4.22
80 | O=C(Cc1ccccc1)NC1CCN(C(=O)c2ccc([N+](=O)[O-])cc2)CC1 | -47.7
81 | COc1ccc(NC(=O)CSCC(=O)N2CCN(C(=O)c3ccco3)CC2)cc1 | -55.1
82 | O=C(Nc1ccc(Br)c(C(F)(F)F)c1)c1ccccc1 | 27.3
83 | COc1ccc(N2CCN(C(=O)CN3C(=O)C4CC=CCC4C3=O)CC2)cc1 (stereo not shown) | 12.3
84 | CCc1cc2c(CN3CCN(Cc4ccccc4)CC3)cc(=O)oc2cc1O | -35.5
85 | C=CCN1CCN(C(=O)c2cc3c(s2)CCC(CC)C3)CC1 (stereo not shown) | -57.3
